57 compounds from PubChem BioAssay (Tox21) can be followed below.

The nature of test [1]: cAMP Responsive Elements (CRE) small molecule antagonists, cell-based qHTS assay: qHTS cell viability counter screen (AID 2060913). Also: nearly all actives have a fitted effect of over 40% in size. The conditions noted are these: CRE-bla HEK293T viability, CellTiter-Glo luminescence, 5 h; series mostly up to 92.4 µM. In outline:
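Cytotoxicity counter screen multiplexed with the CRE-bla antagonist read: HEK293T cells in DMEM with dialyzed FBS and 25 mM HEPES were treated 3 hrs under 0.25 uM final NKH477, then viability measured by CellTiter-Glo luminescence.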
For orientation: Quantitative high-throughput screening tests each substance at several concentrations.

Test [2] in a line: cAMP Responsive Elements (CRE) small molecule agonists, cell-based qHTS assay: qHTS cell viability counter screen (AID 2060914).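 Also: viability read after 3 h of compound exposure; nearly all actives have a fitted effect of over 50% in size.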 The conditions noted are these: CRE-bla HEK293T viability, CellTiter-Glo luminescence, 5 h; series mostly up to 92.4 µM. In outline:
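Cells are seeded and incubated 18 h, treated with compounds in DMSO for 3 h, read for the bla reporter, then given CellTiter-Glo; luminescence is measured after 30 min at room temperature.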

SMILES strings stand for the structures. Records with an inconclusive call do not appear. Values without a mark were called inactive. Activity calls are given as the source filed them. Calls follow the shape of the dose curve; as a rule, active = well fitted cell-killing curve with a large enough effect in the repeat runs; inconclusive = weak or mixed curves, or effect the other way; inactive = flat fitted curve, though single readings scatter.
% is scaled to controls: 0 for no effect and ±100 for the full control effect.

Regarding `C[C@@H](O)C(=O)O`, the Potency result in test [1] and in test [2] was “inactive” each time.
`CCOc1ccccc1OCCN[C@H](C)Cc1ccc(OC)c(S(N)(=O)=O)c1`: the Potency result in test [1] and in test [2] was “inactive” each time.
Turning to `O=C(O)c1cc(O)c(O)c(O)c1`, the Potency result in test [1] and in test [2] was “inactive” each time.
`C=C(C)C(=O)OCCOCCOC(=O)C(=C)C`: the Potency result in test [1] and in test [2] was “inactive” throughout.
With `O=S(=O)(O)c1ccc2cc(O)c(S(=O)(=O)O)cc2c1`, the Potency entry in test [1] and in test [2] was “inactive” throughout.
Regarding `CCCCCC[C@@H](O)C/C=C\CCCCCCCC(=O)OCC(O)CO` (some centres undefined), the Potency result in test [1] and in test [2] was “inactive” throughout.
Turning to `CCC(C)(O)CCCC(C)C` (centres undefined), the Potency result in test [1] and in test [2] was “inactive” each time.
With `C=C(C)C(=O)OCCCCCCCCCC`, the Potency entry in test [1] and in test [2] was “inactive” throughout.
Regarding `CCCCC1=NC2(CCCC2)C(=O)N1Cc1ccc(-c2ccccc2-c2nn[nH]n2)cc1`, the Potency entry in test [1] and in test [2] was “inactive” in each case.
For `O=C1CC(c2ccc(Cl)cc2)CC(=O)N1`, the Potency result in test [1] and in test [2] was “inactive” throughout.
Take `Nc1ccn([C@@H]2O[C@H](CO)[C@@H](O)C2O)c(=O)n1` (some centres undefined): the Potency entry in test [1] and in test [2] was “inactive” in each case.
For the compound `CCOC(=O)CC1(C)OCC(C)O1` (centres undefined), the Potency entry in test [1] and in test [2] was “inactive” throughout.
For `CCc1ccccc1`, the Potency result in test [1] and in test [2] was “inactive” in each case.
On to `O=C=NCc1cccc(CN=C=O)c1`, for which, in test [1], the viability change, negative = cytotoxic is 5.35% [at 18.9 µM]. In addition, in test [2], the activity change, negative = cytotoxicity was -0.289% [at 18.9 µM].
Regarding `C=C(C)C(=O)OCCOC(=O)CC(C)=O`, the Potency entry in test [1] and in test [2] was “inactive” each time.
For the compound `CO[Si](OC)(c1ccccc1)c1ccccc1`, the Potency result in test [1] and in test [2] was “inactive” throughout.
As for `Cc1c(-c2cccnc2)c2ccccc2n1CCCCC(=O)O`, the Potency entry in test [1] and in test [2] was “inactive” throughout.
`CCCCOc1ccc(OCCCN2CCOCC2)cc1`: the Potency entry in test [1] and in test [2] was “inactive” in each case.
Take `OCCc1ccncc1`: the Potency result in test [1] and in test [2] was “inactive” in each case.
For the compound `CCCCCCCCCC(=O)N(C)C`, the Potency entry in test [1] and in test [2] was “inactive” each time.
Consider `COc1cc2nc(N3CCN(C(=O)C4CCCO4)CC3)nc(N)c2cc1OC` (centres undefined), for which the Potency entry in test [1] and in test [2] was “inactive” in each case.
`Nc1nc2c(ncn2COC(CO)CO)c(=O)[nH]1`: the Potency entry in test [1] and in test [2] was “inactive” each time.
Take `CC(C)(C#N)Nc1nc(Cl)nc(NC2CC2)n1`: the Potency entry in test [1] and in test [2] was “inactive” in each case.
With `O=C1c2ccccc2S(=O)(=O)N1CCCCN1CCN(c2ncccn2)CC1`, the Potency result in test [1] and in test [2] was “inactive” each time.
Regarding `c1ccc(Sc2ccccc2)cc1`, the Potency entry in test [1] and in test [2] was “inactive” in each case.
As to `CCCCCCc1ccc(O)cc1O`, the Potency entry in test [1] and in test [2] was “inactive” throughout.
Regarding `CCOC(=O)Oc1ccc(CCNC(=O)[C@H](CCSC)NC(C)=O)cc1OC(=O)OCC`, the Potency entry in test [1] and in test [2] was “inactive” throughout.
On to `CNCCCC12CCC(c3ccccc31)c1ccccc12`, for which the Potency result in test [1] and in test [2] was “inactive” in each case.
As for `Cc1c(N)cccc1[N+](=O)[O-]`, the Potency result in test [1] and in test [2] was “inactive” throughout.
`Fc1ccc(C(c2ccc(F)cc2)N2CCNCC2)cc1`: the Potency result in test [1] and in test [2] was “inactive” throughout.
Take `O=S1(=O)CCCO1`: the Potency entry in test [1] and in test [2] was “inactive” throughout.
As to `O=CN(CCO)CCO`, the Potency entry in test [1] and in test [2] was “inactive” throughout.
For `Cc1c(C)c2c(c(C)c1OC(=O)CCC(=O)O)CC[C@@](C)(CCC[C@H](C)CCC[C@H](C)CCCC(C)C)O2`, the Potency result in test [1] and in test [2] was “inactive” in each case.
On to `CCC1CCC(CCC(=O)O)C1` (centres undefined), for which the Potency entry in test [1] and in test [2] was “inactive” in each case.
Take `C1CCOC1`: the Potency result in test [1] and in test [2] was “inactive” throughout.
As for `CCCCCOC(=O)COc1cc(N2C(=O)C3=C(CCCC3)C2=O)c(F)cc1Cl`, the Potency result in test [1] and in test [2] was “inactive” in each case.
As to `Cn1c(=O)c2c(ncn2CC2OCCO2)n(C)c1=O`, the Potency entry in test [1] and in test [2] was “inactive” each time.
In the case of `C[C@](N)(Cc1ccc(O)cc1)C(=O)O`, the viability change, negative = cytotoxic in test [1] is -1.28% [at 8.39 µM]. The activity change, negative = cytotoxicity in test [2] is -8.98% [at 8.39 µM].
Take `C=CCNC(N)=S`: the Potency result in test [1] and in test [2] was “inactive” in each case.
For the compound `c1ccc(CCCc2ccncc2)cc1`, the Potency entry in test [1] and in test [2] was “inactive” throughout.
As to `c1ccc(CNc2ncnc3c2ncn3C2CCCCO2)cc1` (centres undefined), the Potency entry in test [1] and in test [2] was “inactive” each time.
For the compound `O=C1OC(=O)c2ccc3c4c(ccc1c24)C(=O)OC3=O`, the Potency entry in test [1] and in test [2] was “inactive” in each case.
Consider `Cc1cc(C)c(N)cc1C`, for which the Potency entry in test [1] and in test [2] was “inactive” in each case.
On to `CCNC(=O)C1CC(C)CCC1C(C)C` (centres undefined), for which the Potency entry in test [1] and in test [2] was “inactive” throughout.
For `CCC(C)C(=O)OC` (centres undefined), the Potency entry in test [1] and in test [2] was “inactive” in each case.
As for `O=C1CCCc2c1cc1ccc3cccc4ccc2c1c34`, the Potency result in test [1] and in test [2] was “inactive” in each case.
On to `CCCOc1ccc2c(c1)CC[C@@H]1[C@@H]2CC[C@]2(C)C(OC)CC[C@@H]12` (some centres undefined), for which the Potency result in test [1] and in test [2] was “inactive” throughout.
Take `CCN1C=CN(C)C1C` (centres undefined): the Potency entry in test [1] and in test [2] was “inactive” throughout.
For `N/C(=N\N=C\c1ccc(Cl)cc1)N/N=C/c1ccc(Cl)cc1`, the Potency result in test [1] and in test [2] was “inactive” in each case.
Take `COCCCC/C(=N\OCCN)c1ccc(C(F)(F)F)cc1`: the Potency entry in test [1] and in test [2] was “inactive” each time.
Consider `CC1=CC(=O)NS(=O)(=O)O1`, for which the Potency result in test [1] and in test [2] was “inactive” throughout.
For `Cn1cccc1`, the Potency entry in test [1] and in test [2] was “inactive” each time.
For the compound `CCOc1cc(OCC)c(C(=O)CCC(=O)O)cc1OCC`, the Potency result in test [1] and in test [2] was “inactive” each time.
With `CN(C)C(=O)Nc1ccc(Cl)c(Cl)c1`, the Potency entry in test [1] and in test [2] was “inactive” throughout.
Regarding `COc1ccc(CCN(C)CCCN2CCc3cc(OC)c(OC)cc3CC2=O)cc1OC`, the Potency result in test [1] and in test [2] was “inactive” each time.
For the compound `Cc1ccc(C(=O)Oc2ccc(C(O)CNC(C)(C)C)cc2OC(=O)c2ccc(C)cc2)cc1` (centres undefined), the Potency entry in test [1] and in test [2] was “inactive” each time.
In the case of `Cc1ccccc1N1CCN(CCc2nnc3n2CCCC3)CC1`, the Potency entry in test [1] and in test [2] was “inactive” throughout.
